Consider 25 molecules from PMC12136788.

Sequences and labels used below:
B1: chr1:10024197:10024198:-_ENSMUSG00000025917_ENSMUST00000027050|mus_mus|FALSE|FALSE (ssRNA)
RNA: GGGAGUUCUACAGUCCGACGAUCCAGCAUCUGUGUACUAACAUCAAUCCCGGAGAGCCAGCAGCCAUAACCAGGGUGGCUAUGAUACCAACCGAUUGCAUUCUCAAGGCGGCCAACCUGUUUGGCAUUUUCUAUGUAUGCAGCCAACAGAGGAUUGAGCAUCA
B2: chr1:225700702:225700703:-_ENSG00000154380_ENST00000366843|hu_hu|motif|central (ssRNA)
RNA: GGGAGUUCUACAGUCCGACGAUCACCAAUAGCAUUCCCUCCACUUGGGAAAGAGGUAUCCUCCAUCCGUGACACUUUCCGGAGUUUUGCUCCGGCAAUUGCAGCUGCAAGUCCAGUUAAAGGGCGAUUGUCUUCUGACAUGGACAACAGAGGAUUGAGCAUCA
B3: chr2:48026839:48026840:+_ENSG00000116062_ENST00000540021|hu_hu|hu_hu_hu_mus_False|28_88 (ssRNA)
RNA: GGGAGUUCUACAGUCCGACGAUCAUAGUGAGCCACUAGCGUCCUAAAUCUCGAACAGUGGCGGUCAUCCGAAAACUGGCCGAUGAAAAACUUGCCCAGUGAAGUGUCAACAAAGCAAACACCAUACACACGAGUGUGACCAGACAACAGAGGAUUGAGCAUCA
B4: chr1:100342015:100342016:+_ENSG00000162688_ENST00000361915|hu_hu|motif|central (ssRNA)
RNA: GGGAGUUCUACAGUCCGACGAUCAGAUUCUUCCAUGGAGAAGUCUAUCUCUUCAAAUGGGAAAGUAAAAUACCUGGUAACGGAAGGAUGCUUUCUAGUGACAGGUCCUAGUUUUGGACCAUGGCCAGCCAGUCGUUCAUAAAACAACAGAGGAUUGAGCAUCA
B5: chr6:21597833:21597834:+_ENSG00000124766_ENST00000244745|hu_mus|FALSE|FALSE (ssRNA)
RNA: GGGAGUUCUACAGUCCGACGAUCAAAGUUAAAACUCUAGCCCUUCAGUGAAGGAGACGUAAAAUGGCGUGGGUAACAACACUAGAAAAAAAAAAAAAACGAAGAAAAAGAAAGAAAAUAAAAAAGAAGAUAAAGAAACGAGGUCAACAGAGGAUUGAGCAUCA
B6: chr14:78183846:78183847:+_ENSG00000119705_ENST00000557342|hu_hu|hu_hu_hu_mus_False|58_98 (ssRNA)
RNA: GGGAGUUCUACAGUCCGACGAUCUCUCAGAAAUCUUUCUUUCUUUUAUGUUUGAGCUCCGUGCAAAGCCUUUGCUCUUCUAGUGUGAACGUGGAUCUAUGGGAGGGAAAGCACUGUCAGAAAAGGUAAUUUUUUUUUUAAAGACAACAGAGGAUUGAGCAUCA
B7: chr6:21597833:21597834:+_ENSG00000124766_ENST00000244745|hu_mus|motif|central (ssRNA)
RNA: B5 RNA with U82G, A83G
B8: chr17:32491106:32491107:-_ENSMUSG00000024050_ENSMUST00000163107|mus_hu|FALSE|FALSE (ssRNA)
RNA: GGGAGUUCUACAGUCCGACGAUCAUCGAUAACCAAAAUGUGGCCACUGAAAAAAGUUAAAAGGUCAAUCAGCUCCUGGCUUCUAGCUGGCCCAGGAUUGCAAAAUAAAAAGAUCCACGUUCCUUAUUCUCUACACAAAACGCGCAACAGAGGAUUGAGCAUCA
B9: 75522086_75522670_732_CDS_ENSMUSG00000026213_ENSMUST00000113553|mouse|control|control (ssRNA)
RNA: GGGAGUUCUACAGUCCGACGAUCCAGGAGACGCAGGGAGCUGUCUAAGCUCCUGAGCGCAUUGUAGCUGAAGUCGGCAGAAAGCAAGGCUAGCCAGGGGAGGGCAGAGCAGAGAUCCCCACCACAGGCUGACAAGAGCUCCUCCAACAGAGGAUUGAGCAUCA
B10: chr1:244855233:244855234:+_ENSG00000121644_ENST00000302550|hu_mus|hu_hu_hu_mus_True|28_88 (ssRNA)
RNA: GGGAGUUCUACAGUCCGACGAUCCAUCAGAUGGUAGGCGUUGCCCUUGUAUUCUUUCCCCAGUUCUUCUACAAUUUUCUCUAUAUCAUCUUCUAGAAAGUCCGUACUCCCUAAAACAACAGCUUCUUUAAAUUUAAAUGUUUCCAACAGAGGAUUGAGCAUCA
B11: chr7:118222036:118222037:-_ENSMUSG00000005610_ENSMUST00000162415|mus_mus|FALSE|FALSE (ssRNA)
RNA: GGGAGUUCUACAGUCCGACGAUCAUCAAAGUUUGGUGCAUCUUCUGCCAAUCGCAGACAUAGCUGAGCAUACAGCGAGCUAUACUUUGGCUCUUCUAAGGCUUUGUCCACAAUCAGCAGUAUGACCCCUUUAAGGAUGAGUUUCAACAGAGGAUUGAGCAUCA
B12: chr1:46159212:46159213:+_ENSG00000159596_ENST00000372025|hu_mus|hu_hu_hu_mus_True|38_58 (ssRNA)
RNA: GGGAGUUCUACAGUCCGACGAUCUCUGAUCCCUCCCAAGAAAGCUAGGAAACCGGCUCCAUAAGCCAUCUGAGUGAAAGCUAAUAUGGGGAUAUAAGUUUUUGUCAUUACCAUGAGAAGUGGGGGAGCAGUAAAGGGGAUUAACAACAGAGGAUUGAGCAUCA
B13: chr18:38477064:38477065:+_ENSMUSG00000060450_ENSMUST00000072376|mus_hu|motif|central (ssRNA)
RNA: GGGAGUUCUACAGUCCGACGAUCUGCAGAUAUAAUUCAAGAACAUUCAGCUUGGGAAUAUAUUAAGCUUUCUCCGGUUCCAGCAGAGGAAAUAAAAACAUGUGUUCCUGGAAUUAAUAUUAAAAUCAUCCUUACAAACAGAAGCAACAGAGGAUUGAGCAUCA
B14: chr15:25293464:25293465:-_ENSMUSG00000045763_ENSMUST00000058845|mus_hu|motif|central (ssRNA)
RNA: GGGAGUUCUACAGUCCGACGAUCAAAAAUAUCUGGAGAGGAAGAAUGGAGGAUUGGCAUUGAGAUCCAUGUGGACAAGCGGAGUGGGCUCUGUCUGAAAGCUGGCAUUCAUCCACAACAUUAAAAAAAUAUCAAAAUAAGAAACAACAGAGGAUUGAGCAUCA
B15: chr15:25293464:25293465:-_ENSMUSG00000045763_ENSMUST00000058845|mus_hu|FALSE|FALSE (ssRNA)
RNA: B14 RNA with G80U, G81A
B16: chr15:25293464:25293465:-_ENSMUSG00000045763_ENSMUST00000058845|mus_mus|motif|central (ssRNA)
RNA: GGGAGUUCUACAGUCCGACGAUCAAAAAUAUCUGGAGAGGAAAAAUGGAGGGUUGGCAUUGAGAUACAUGUGGACAAGCGGAGUGGGCUCCGUCUGAAAGUUGGCAUUCAUCCACGAACGUUUAAAAAAAUACCAAAAAAAUUCAACAGAGGAUUGAGCAUCA
B17: chr9:122046571:122046572:+_ENSMUSG00000038145_ENSMUST00000120173|mus_mus|FALSE|FALSE (ssRNA)
RNA: GGGAGUUCUACAGUCCGACGAUCCUGAAAUUUGUUGCUGAAGCCAAAGUCUGUCAACUUCACAAGACCUUGUUUUUCAAAAAAGACUACAUUCUCUGGUUUCAAGUCUCUGUGGACCACAUGGAGUUUAUGGCAAUAAGAUAUCAACAGAGGAUUGAGCAUCA
B18: chr5:128448638:128448639:+_ENSG00000066583_ENST00000173527|hu_mus|hu_hu_hu_mus_False|8_98 (ssRNA)
RNA: GGGAGUUCUACAGUCCGACGAUCGGCACUCGCCUUAAUUAGAUUCUGAAUUUCCUUGAACUUCGGGUGGUCUUUGUCAGCCACCAGCUGUAGGAGGACAGCCUCACUAGUGGUCACGAUGAUCCCAGUUCGAGCGAGACGCUCCAACAGAGGAUUGAGCAUCA
B19: chr12:39763582:39763583:-_ENSG00000139116_ENST00000544797|hu_mus|hu_hu_hu_mus_False|1_28 (ssRNA)
RNA: GGGAGUUCUACAGUCCGACGAUCCUCUAGGAACUGGGCAUUCACUUUGAAUUCAGGAGGGGGCAGCCCGUUUUUAAUCGCUGAGGUCUUUUUCUCAUCAAUACUCUUAAAAAGGUGUCUAACAGCACGAGAGAUGAUACCCAGCAACAGAGGAUUGAGCAUCA
B20: chr15:74751088:74751089:-_ENSG00000138629_ENST00000361351|perfect_dup|FALSE|FALSE (ssRNA)
RNA: GGGAGUUCUACAGUCCGACGAUCCGGGUCUGGAACAGAUUCCUGGAGCUUGCCAGCAAUAAGCUGCUUCAGAAAUGAAAUGCUAUAGCCCCCUAGGGAAUAUUCUCCCAGUUCUGUCUCUGGCAACUGAAGAAUAGAUUUUGGCAACAGAGGAUUGAGCAUCA
B21: chr8:86505109:86505110:+_ENSMUSG00000005469_ENSMUST00000005606|mus_mus|motif|central (ssRNA)
RNA: GGGAGUUCUACAGUCCGACGAUCCUUGUGCUUCACCAGCAUCACUCGCCCAAAGGAGCCGGUGCCAAGGGUCUUGAUUCGGUCAAACUGAUCCAACUGGGCUGUAUUCUGAGAAGGGGUCUCCCAUUUUUUCAGGAAAUCUUCCAACAGAGGAUUGAGCAUCA
B22: chr3:100366718:100366719:-_ENSMUSG00000008763_ENSMUST00000008907|mus_hu|FALSE|FALSE (ssRNA)
RNA: GGGAGUUCUACAGUCCGACGAUCAUUCUUAAAGAAAAAUCUAUUAUCUGUUAGCAUGAUUGGAGCACUGCAAUGUAUAUGCUAGUAAUAUGGUGUGUAAUUUCACAAGCAAUUUUAUGAGUUCUGCAAUUGCUAGGCUCAAACCAACAGAGGAUUGAGCAUCA
B23: chr1:153198750:153198751:+_ENSMUSG00000023150_ENSMUST00000023918|perfect_dup|FALSE|FALSE (ssRNA)
RNA: GGGAGUUCUACAGUCCGACGAUCUUCUGGAUUGAGAUCAUCAAAUUUAACGUGAGAAAUUCCAUGAGGAUCACUAUCACUAUUAAAGAUUUCAAAUAAAUAGGGACUGCAGCAAGCUAGCACUGCUCUGUGUGCUAACAUUUCCAACAGAGGAUUGAGCAUCA
B24: chr1:153198750:153198751:+_ENSMUSG00000023150_ENSMUST00000023918|perfect_dup|FALSE|FALSE (ssRNA)
RNA: GGGAGUUCUACAGUCCGACGAUCUUCUGGAUUGAGAUCAUCCAACUUCACAUGAGAAACUCCAUGAGGGUCACUGUCACUAUUGAAGAUUUCAAAUAGAUAGGGGCUACAGCAAGCCAGGACUGCCCUGUGUGCUAGCAUCUCCAACAGAGGAUUGAGCAUCA
B25: chr2:48034705:48034706:-_ENSG00000138081_ENST00000403359|hu_hu|FALSE|FALSE (ssRNA)
RNA: GGGAGUUCUACAGUCCGACGAUCCAUAGAAAGAACGUACAUACUGGGACAUGAGUACAGUUACAGCAAGUCUAGGUGUGCUAACAAAACAGGGCACAUUCAAGUACAGUAAGAUUUUGCUUGAAAUUAAAAACAAACUACAUGCAACAGAGGAUUGAGCAUCA

Substitutions are numbered along the chain they refer to. The full ranking holds about 24,000 sequences; the median of “enrichment r” is about 0.99, and the highest 2% start at about 3.7. The full list was thinned out, with the highest values kept by preference.

The target of this assay is T1, UNK ZnF1-3 (human, UniProt Q9C0B0 31-174).
T1 sequence: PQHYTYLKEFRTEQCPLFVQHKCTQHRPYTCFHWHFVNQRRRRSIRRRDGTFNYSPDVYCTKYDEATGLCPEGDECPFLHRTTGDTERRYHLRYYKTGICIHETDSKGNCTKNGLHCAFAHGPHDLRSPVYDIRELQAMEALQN
Nature of the assay: nsRBNS (natural sequence RNA bind-n-seq); RBNS binding buffer (assumed for nsRBNS): 25 mM Tris pH 7.5, 150 mM KCl, 3 mM MgCl2, 0.01% Triton X-100, 500 ug/ml BSA, 20 U/ml SUPERase-In, 4 C; UNK is unkempt and MSI1 is Musashi-1; names of the RNAs are library labels; protein concentration not given here; high values mean tight binding.
Take B1: the binding signal was determined as 1.5 enrichment R.
Under B2 stands 0.794 enrichment R.
Under B3 stands 1.25 enrichment R.
As to B4, the binding signal was 0.918 enrichment R.
B5: the binding signal came to 7.3 enrichment R.
Regarding B6, the binding signal was determined as 1.14 enrichment R.
For B7, the binding signal was 5.74 enrichment R.
Under B8 stands 1.24 enrichment R.
Turning to B9, the binding signal came out at 1.21 enrichment R.
The figure for B10 is 1.19 enrichment R; for B11 it is 0.544 enrichment R.
The figure for B12 is 1.29 enrichment R; for B13 it is 2.14 enrichment R; for B14 it is 8.1 enrichment R.
With B15, the binding signal was 15.3 enrichment R.
Under B16 stands 3.28 enrichment R; under B17, 0.833 enrichment R.
Under B18 stands 0.656 enrichment R.
The figure for B19 is 1.45 enrichment R.
B20 showed a binding signal of 1.14 enrichment R.
In the case of B21, the binding signal stood at 1.11 enrichment R.
In turn, B22 returned a binding signal of 0.664 enrichment R.
The figure for B23 is 5.29 enrichment R; for B24 it is 5.29 enrichment R.
For the molecule B25, the binding signal was 1.25 enrichment R.
